In all, about 290,000 compounds went through this assay and about 3,000 (1%) were called active. Cut-off read from the data, not from the text of the source: active = inhibition mostly above about 36% (no sharp cut-off); inactive = mostly below about 34%. This excerpt belongs to a sample that is enriched for actives.
Assay: NOD1 signaling inhibitors, primary screen, cell-based, luminescence, uHTS (AID 1578);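 note: HEK-293T reporter cells stimulated with the NOD1 agonist gamma-tri-DAP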
Details: NOD1-driven NF-kB luciferase reporter cells, at 4 µM, hits give high values

Row | SMILES | inhibition
1 | O=C(c1ccc(N2CCCC2=O)cc1)N1CCN(c2ccc(Cl)cc2)CC1 | -4.5% (inactive)
2 | COc1cc(/C=C(\NC(C)=O)C(=O)NC(C)(C)CC(C)(C)C)ccc1OC(C)=O | -17.3% (inactive)
3 | N#Cc1nc(COc2ccc(Cl)cc2Cl)oc1N1CCN(c2ccccc2)CC1 | 21.8% (inactive)
4 | CC(C)(C)c1ccc(C(=O)c2c[nH]c(C(=O)NCCCN3CCOCC3)c2)cc1 | -19.7% (inactive)
5 | CCN1CCN(CCOCCOc2ccccc2-c2ccccc2)CC1 | -24.4% (inactive)
6 | O=C(c1cc2sccc2n1Cc1ccc(F)cc1)N1CCCc2ccccc21 | -9% (inactive)
7 | CC(C)(C)c1ccc(/C=N/Nc2cccc(C(=O)O)c2)cc1 | -13.1% (inactive)
8 | CC(=O)Nc1cccc(Cn2cccn2)c1 | 11.3% (inactive)
9 | CC(=O)/C(C(=N)N1CCN(c2cccc(Cl)c2)CC1)=C(\C)O | 24.8% (inactive)
10 | CCOC(=O)C(CCCOc1ccccc1)C(=O)OCC | 10.5% (inactive)
11 | O=C(CCC(=O)Nc1nnc(C2CCCCC2)s1)NCc1ccc(F)cc1 | -10.8% (inactive)
12 | Cc1cccc2c(=O)c(C(=O)NCCc3ccccc3)c[nH]c12 | -28.3% (inactive)
13 | CCC(=O)Nc1nc2ccccc2n1Cc1ccccc1 | 23.4% (inactive)
14 | O=C(Cn1[nH]c(=O)c2ccccc2c1=O)Nc1cccc(S(=O)(=O)N2CCCCCC2)c1 | 55% (active)
15 | Cc1occc1C(=O)Nc1ccc2ccccc2c1 | -121% (inactive)
16 | O=C(COc1ccccc1)Nc1ccc(Cl)c(-c2nc3ncccc3o2)c1 | -25.6% (inactive)
17 | COc1ccc(S(=O)(=O)NN(C)c2nc(C(F)(F)F)nc3ccccc23)cc1 | -27.6% (inactive)
18 | CCN(CC)S(=O)(=O)c1ccc(NS(=O)(=O)c2ccc3oc(=O)[nH]c3c2)cc1 | 22.1% (inactive)
19 | Cc1ccc(S(=O)(=O)C(C#N)c2nc3ccccc3nc2OCCO)cc1 (configuration not stated) | -27.7% (inactive)
20 | c1ccc(-c2cccc(-c3ccccn3)n2)nc1 | 90.2% (active)
21 | Cc1c(CCC(=O)O)c(=O)n2c([nH]c3ccccc32)c1C#N | 0.9% (inactive)
22 | O=C(CCNS(=O)(=O)c1ccccc1)N1CCOCC1 | -19.5% (inactive)
23 | COc1ccc(-c2nnc(SCC(=O)N(Cc3ccccc3)C(C)(C)C)o2)cc1OC | 58.8% (active)

Row | SMILES | inhibition
24 | CCN1CCN(Cc2ccc(NC(=O)c3ccc(C)c(NC(=O)c4ccc5n[nH]nc5c4)c3)cc2C(F)(F)F)CC1 | -1.3% (inactive)
25 | CCOC(=O)C1=C(C)N=c2s/c(=C/c3ccccc3)c(=O)n2C1c1ccc(OC)c(OC)c1 (configuration not stated) | -27.7% (inactive)
26 | CCC(=O)Nc1nc2c(s1)COc1ccccc1-2 | 8.2% (inactive)
27 | O=C(CCNS(=O)(=O)c1c(Cl)cccc1Cl)OCC(=O)c1ccccc1 | 10.5% (inactive)
28 | CC(=O)c1ccc(NC(=O)CCc2nnc3ccc(N4CCC5(CC4)OCCO5)nn23)cc1 | -15.6% (inactive)
29 | COc1ccc(OC)c(C(=O)NC2CC(C)(C)Cc3c2cnn3-c2ccccc2)c1 (configuration not stated) | 53.9% (active)
30 | Cc1cc(C(=O)CSc2n[nH]c(-c3ccccc3F)n2)c(C)n1Cc1cccs1 | 29.2% (inactive)
31 | C(=N\Nc1ccccn1)/c1c[nH]c2ccccc12 | 10.9% (inactive)
32 | CCCc1cc(=O)n2[nH]c(NC(=O)c3ccco3)nc2n1 | 1.1% (inactive)
33 | O=C(NCc1ccccc1)c1cc[n+](CC(=O)c2cccs2)cc1 | 3.5% (inactive)
34 | CC1=Nn2c(nc(-c3ccccc3)c2-c2ccccc2)NC(=O)C1Br (configuration not stated) | 1.4% (inactive)
35 | Cc1ccc(N2C(=O)c3n[nH]c(C)c3C2c2cccnc2)cc1 (configuration not stated) | -28.2% (inactive)
36 | CN1CCN(Cc2nc3c(c(=O)n(C)c(=O)n3C)n2CCCc2ccccc2)CC1 | 16.4% (inactive)
37 | COc1ccc(NC(=O)Cn2c3ccc(OC)cc3c3nc4n(c(=O)c32)CCS4)cc1 | -15.9% (inactive)
38 | COc1ccc(NC(=O)c2ccccc2NS(=O)(=O)c2ccc(C)cc2)c([N+](=O)[O-])c1 | 58.5% (inactive)
39 | Cc1occc1C(=O)O/N=C(\N)c1ccccc1 | -8.7% (inactive)
40 | CN(C)c1ccc(-n2cccc2/C=C/[N+](=O)[O-])cc1 | -0.1% (inactive)
41 | CC1(C)Cc2ccccc2-c2nc3n(c(=O)c21)CCS3 | -12.8% (inactive)
42 | O=C(c1cccc([N+](=O)[O-])c1)c1ccccn1 | -6.3% (inactive)
43 | C/C(CC(=O)NC(C)(C)C)=N\NC(=O)COc1ccc(C)cc1Br | -14% (inactive)
44 | CC(C)CC(C(=O)N1CCc2ccccc2C1)N1C(=O)c2ccccc2C1=O (configuration not stated) | 5.4% (inactive)
45 | O=C(NCc1ccc2c(c1)OCO2)c1cc2ccccc2oc1=O | 11.3% (inactive)
46 | CCOc1ccc(OCc2ccc(C(=O)NC(C)C)o2)cc1 | -2.6% (inactive)

Row | SMILES | inhibition
47 | CCOc1ccccc1NC(=S)N(CCCN1CCOCC1)Cc1cn(C)c2ccccc12 | -4.6% (inactive)
48 | CCOC(=O)N1CCN(C(=O)CSCC(=O)Nc2nc(-c3ccc(C)cc3)cs2)CC1 | 13.3% (inactive)
49 | COCCN(Cc1cc2cc(C)ccc2n2nnnc12)C(=S)Nc1cccc(C)c1 | 33.3% (inactive)
50 | Cc1ccc(/C=N/NC(=S)N2CCOCC2)cc1 | 39.7% (inactive)
51 | COc1ccc(C2=NN(c3ccccc3)C(c3cccs3)C2)cc1 (configuration not stated) | 46.8% (active)
52 | O=C(C1=NN[C@@H]2C(=O)N(c3ccccc3C(F)(F)F)C(=O)[C@H]12)c1cnccn1 | -13.1% (inactive)
53 | CC1(C)OC2OC(C(=O)N/N=C/c3ccccc3F)C3OC(C)(C)OC3C2O1 (configuration not stated) | -13.7% (inactive)
54 | Nc1nc(Cl)nc(N(c2ccccc2)c2ccccc2)n1 | -8.3% (inactive)
55 | CCCNC(=O)c1ccc(N2CCC3(CC2)CC(c2ccccc2)=NO3)c(NC(=O)c2cccc(OC)c2)c1 | 77.4% (active)
56 | CC(C)Oc1ccc(Cc2n[nH]c(=S)n2Cc2ccccc2)cc1Cl | -44.3% (inactive)
57 | CC(C)CC(NC(=O)C1CCC(C)CC1)C(=O)N1CCN(c2ccccn2)CC1 (configuration not stated) | 0.1% (inactive)
58 | Cn1c(=O)n(C)c2cc(/C=N/NC(=O)c3ccc(Cl)cc3)ccc21 | -11.1% (inactive)
59 | Nc1nn(-c2ccccc2)c(N)c1N=Nc1ccc2c(c1)OCO2 | -68.3% (inactive)
60 | Cc1cc2c(c(=O)n1Cc1cccnc1)C(c1cccs1)C(C#N)=C(N)O2 (configuration not stated) | 7% (inactive)
61 | CCCCNC(=S)Nc1ccc(Cl)cc1 | 0.1% (inactive)
62 | CCN(CC)CCCNC(=O)C1c2ccccc2C(=O)N(C)C1c1ccc(OC)cc1 (configuration not stated) | 99.8% (active)
63 | CCCCCC1CC(=O)N(Cc2ccc(Cl)cc2)C(=O)N1 (configuration not stated) | 7.7% (inactive)
64 | O=C1CCCN1S(=O)(=O)c1ccc(F)cc1 | 5.5% (inactive)
65 | CCOc1ccc(C2NCCc3cc(OC)c(OC)cc32)cc1OC (configuration not stated) | 83.1% (active)
66 | CC(C)N(c1ccccc1)c1ccc(NC(=O)CCl)cc1 | 95.4% (active)
67 | COc1ccc(OC)c(N/C=C/C(=O)c2ccc(OC)c(OC)c2)c1 | -24.7% (inactive)
68 | COc1ccc(C(=O)C2CCCN(C(=O)COc3ccc(C(C)=O)cc3)C2)cc1F (configuration not stated) | -21.9% (inactive)
69 | Cc1ccc(CN2C3CCCC2CC(NC(=O)c2ccc(C)cc2)C3)cc1 (configuration not stated) | -21.4% (inactive)

Row | SMILES | inhibition
70 | O=C(NNc1nc2c(F)cc(F)cc2s1)c1ccccc1 | -5.8% (inactive)
71 | O=C(NNC(=O)c1cc(Br)ccc1Cl)c1csc(N2CCOCC2)n1 | -14.6% (inactive)
72 | CSC1=C(C#N)C(=O)NC(c2ccc(Cl)cc2)S1 (configuration not stated) | 45% (active)
73 | Nc1nc(=S)[nH]c2c1C1(CCCCC1)Cc1ccccc1-2 | -16.2% (inactive)
74 | O=C1ON=C(c2ccccc2)/C1=C/c1ccc(-c2ccccc2[N+](=O)[O-])o1 | 46.2% (inactive)
75 | CN1C(=O)C(c2nnc(Nc3cccc4ccccc34)s2)C2CC1(C)Oc1ccccc12 (configuration not stated) | 3.3% (inactive)
76 | COC(=O)CC1=NN(c2nc3ccccc3s2)C(=O)/C1=C/N(C)C | -19.7% (inactive)
77 | COc1cc(/C=N/n2nnnc2Nc2ccccc2)cc(OC)c1OC | -36.9% (inactive)
78 | CCC(=O)Nc1ccc(Cl)c(NC(=O)c2ccccc2OC)c1 | 57.1% (active)
79 | CCc1cc2c(=O)[nH]c(-c3ccncc3)nc2s1 | 29.8% (inactive)
80 | O=C(N/N=C/c1ccc(Cl)cc1)c1sccc1OCc1ccc(F)cc1 | -25.8% (inactive)
81 | Cc1cc(C)c2nc3nc(C)cc(C)c3c(N)c2c1 | -26.5% (inactive)
82 | CCc1c(C)c(C#N)c2[nH]c3ccccc3n2c1=S | 1.4% (inactive)
83 | CC(Sc1nc(N)c2c3c(sc2n1)CSC(C)(C)C3)C(=O)Nc1ccccc1 (configuration not stated) | 66.5% (active)
84 | Cc1cc(-c2ccc(C)c(S(=O)(=O)NCc3cccc(Br)c3)c2)on1 | -20.4% (inactive)
85 | COCc1cc(C2C(C(=O)c3ccco3)=C(O)C(=O)N2CCOCCO)ccc1O (configuration not stated) | -32.2% (inactive)
86 | Brc1ccc(N=Nc2ccc3ccccc3n2)cc1 | 43.4% (active)
87 | COc1ccc(OCCC(=O)OCC(=O)NC(=O)NC(C)C)cc1 | -3.2% (inactive)
88 | C/C(=C/Cc1c(O)cc2oc(C)cc(=O)c2c1O)COC1OC(CO)C(O)C(O)C1O (configuration not stated) | -47.3% (inactive)
89 | CCOc1ccc2nc(SC3CC(=O)N(c4ccc(OC)cc4)C3=O)sc2c1 (configuration not stated) | 15.3% (inactive)
90 | CC(C)(C)c1ccc(OCCNC(=S)NC(=O)c2cccnc2)cc1 | -17.1% (inactive)
91 | COc1cc(NC(=O)CN2CCCCC2)c(C)cc1[N+](=O)[O-] | -16.1% (inactive)
92 | Cc1cc(NC(=O)CSc2nnc(CNC(=O)c3ccc(F)cc3)o2)no1 | -38.1% (inactive)
